IFI data for 88 compounds are collected here from ChEMBL document CHEMBL1157539, “Thousands of chemical starting points for antimalarial lead identification” (Nature, 2010).

The structures appear in SMILES notation. Whole data set: some 13,000 compounds, median “IFI” near 4, cut for the highest 2% near 17. The sample as a whole holds a higher share of the highest values than the screen did.

The nature of this experiment: GSK_TCMDC: Inhibition Frequency Index (IFI). The number of non-kinase HTS assays where a compound showed > 50 % inhibition, expressed as a percentage of the number of such assays in which the compound was tested. It is filed as functional.
In turn, `O=C(Nc1ccc(Cl)cc1)Nc1ccc2nonc2c1` had an IFI of 12.8%.

The compound `FC(F)(F)COc1c(CCNCCCCNCCc2ccc3ccccc3c2OCC(F)(F)F)ccc2ccccc12` had an IFI of 19.3%.

Take `CCCCNc1nc(NCCCC)c2c(C)c(Cc3ccccc3)c(NCCCC)nc2n1`: the IFI was 16.1%.

Compound `FC(F)(F)c1ccccc1OCc1cc(-c2ccncc2)c(COc2ccccc2C(F)(F)F)cc1C1=CCNCC1` displayed an IFI of 10.6%.

Compound `O=C(NC1CCC(N2CCC(Cc3ccc(F)cc3)CC2)CC1)c1cc2ccccc2[nH]1` (stereo not drawn) came in with an IFI of 14.7%.

`O=C(NCC1Cc2cc(Oc3ccccc3)ccc2O1)c1ccc([N+](=O)[O-])o1` (stereo not drawn): the IFI turned out to be 17.9%.

For the compound `OC1=C2C(=Nc3ccccc3SC2c2cccs2)c2ccccc21` (stereo not drawn), the IFI stood at 3.5%.

Regarding `O=C(N[C@H]1CCN(CCc2ccc(O[C@H]3CCNC3)c(F)c2)C1)c1ccc(Cl)c(Cl)c1`, the IFI was 6%.

Regarding `CCCOc1ccc(CNCCCCCCNCc2ccc(OCCC)c3ccccc23)c2ccccc12`, the IFI was 15.6%.

Regarding `CC(C)Oc1ccc(CCCON2C(=N)N=C(N)NC2(C)C)cc1`, the IFI came out at 5.63%.

In the case of `Cc1[nH]c(C)c(-c2ccc(-c3ccccc3C(F)(F)F)nc2)c(=O)c1Br`, the IFI was 0.92%.

With `CCOC(=O)c1ccc(NC(=O)Nc2ccc(-c3cccc(-c4nc5cccc(C)c5[nH]4)c3)cc2)cc1`, the IFI is 7%.

For `CC(Oc1cc(-n2cnc3ccc(NC(=O)CCN4CCCCC4)cc32)sc1C(N)=O)c1ccccc1Cl` (stereo not drawn), the IFI was 9.35%.

For the compound `Cc1cccc2nc(-c3cccc(-c4ccc(NC(=O)C(C)CN(C)C)cc4)c3)[nH]c12` (stereo not drawn), the IFI was found to be 5.45%.

The compound `CCN(CC)CCCC(C)N=c1cc(C=Cc2ccc([N+](=O)[O-])cc2)[nH]c2ccc(OC)cc12` (stereo not drawn) came in with an IFI of 1.65%.

`Cc1cccc(C(O)CNc2ccnc(Nc3cccc(-c4csc(C)n4)c3)n2)c1` (stereo not drawn) came in with an IFI of 13.6%.

Compound `CC(C)NCc1ccc(OCc2cccc(COc3ccc(CNC(C)C)cc3I)c2)c(I)c1` had an IFI of 17.6%.

In turn, `CCc1c(C)nc(-n2nc(C)cc2NC(=O)C(CC)c2ccccc2)[nH]c1=O` (stereo not drawn) registered an IFI of 11.8%.

`COc1ccc(C(=O)CCC(=O)N(Cc2ccc(-c3ccc(CNCCc4ccccc4)cn3)cc2)C(C)CN(C)C)cc1F` (stereo not drawn): the IFI came out at 6.9%.

Compound `Cc1cc(C)c(CON2C(=N)N=C(N)NC2(C)C)cc1C` registered an IFI of 3.57%.

As to `CS(=O)(=O)CCNCc1nc(-c2ccc3c(=O)[nH]cnc3c2)cs1`, the IFI amounted to 22.6%.

Consider `C[C@@H](C(N)=O)N1CCCCC1c1ccc(OCc2cccc(F)c2)cc1` (stereo partly drawn), for which the IFI came to 33.8%.

Compound `Cc1cc2nc(-c3ccc(/C=C/C(=O)NC4CCN(Cc5ccccc5)CC4)cc3)[nH]c2cc1C` displayed an IFI of 3.76%.

Consider `CCn1c(-c2nonc2N)nc2c(-c3cccc(NC(=O)Nc4ccccc4Cl)c3)ncc(OCCCN)c21`, for which the IFI was 18.2%.

`COc1cc(Cc2cnc(N)nc2N)cc(CC(C)O)c1O` (stereo not drawn): the IFI was found to be 0%.

The compound `O=S(=O)(NCCN1CCCC1)c1ccc(-c2ccc(CNCc3ccccc3)cc2)cc1F` gave an IFI of 6.54%.

In turn, `CC(C)(C)C(=O)Nc1ccc(N2CCN(C(c3ccccc3)c3ccccc3)CC2)c(Cl)c1` gave an IFI of 3.51%.

`O=C(Nc1ccccc1)N(Cc1cccc(-c2cccc(CNCCc3ccccc3)c2)c1)C1CCN(Cc2ccccc2)CC1` displayed an IFI of 12.3%.

Compound `CCn1c(-c2nonc2N)nc2c(-c3cccc(NC(=O)Nc4ccc(C(F)(F)F)cc4)c3)ncc(OCCCN)c21` showed an IFI of 19.1%.

For `CCCCc1cc(O)c2c(c1)OC(C)(C)C=C2C1=CCN(Cc2ccccc2)CC1`, the IFI was determined as 1.43%.

Compound `Cc1cc(=NN=Cc2ccc(Cl)cc2)c2ccccc2[nH]1` had an IFI of 0.7%.

As for `C[C@@H]1CC[C@H](NC(=O)[C@H](CC2CCCC2)NC(=O)N2CCNCC2)C(=O)CN1S(=O)(=O)c1ccccn1`, the IFI amounted to 5.93%.

`CC1CC1C(=O)NC1CCN(CC2(c3ccccc3)CCCCC2)CC1` (stereo not drawn): the IFI stood at 6.38%.

With `CCCCNCc1cc(Cl)c2ccccc2c1O`, the IFI was found to be 6.77%.

`CCN(CC)CCN(Cc1ccc(-c2ccc(C(F)(F)F)cc2)cc1)C(=O)Cn1c(/C=C/c2ccco2)nc(=O)c2ccccc21` came in with an IFI of 5.52%.

Turning to `CCn1c(-c2nonc2N)nc2c(-c3ccccc3)ncc(OCCCNCCCN3CCOCC3)c21`, the IFI is 3.08%.

Consider `COc1ccc(CCNCCCCCNCCCc2ccc(Cl)cc2)cc1OC`, for which the IFI is 2.8%.

For the compound `CCCCCCN(CCCCCC)CC(O)c1c(OC)ccc2ccccc12` (stereo not drawn), the IFI came to 5.93%.

Consider `O=C(NC(Nc1ccc([N+](=O)[O-])cc1)C(Cl)(Cl)Cl)c1cccc(Cl)c1` (stereo not drawn), for which the IFI is 13.9%.

Regarding `O=C(Nc1ccc(-c2cccc(-c3nc4cc(C(F)(F)F)ccc4[nH]3)c2)cc1)c1ccoc1`, the IFI was 7.08%.

As to `CC(Cc1ccc(CN2CCN(Cc3ccccc3)CC2)cc1)NCC(O)c1cccc(C(F)(F)F)c1` (stereo not drawn), the IFI is 9.15%.

The compound `CCOc1cc2ccccc2cc1CNCCCCCCNCc1cc2ccccc2cc1OCC` came in with an IFI of 11.5%.

Regarding `Clc1ccc(OCCC2CCN(CCCCCCN3CCCCC3)CC2)cc1Cl`, the IFI is 9.87%.

`NCC1CCCN1Cc1cccc(-c2cccc(-c3nc4cc(F)ccc4[nH]3)c2)c1` (stereo not drawn) yielded an IFI of 5%.

With `NCCCOc1cnc(-c2ccccc2)c2nc(-c3nonc3N)n(CCc3ccccc3)c12`, the IFI turned out to be 18.8%.

As for `COc1ccc2ccccc2c1C=NN=c1cc(C)[nH]c2c(C)cccc12`, the IFI was 1.48%.

`COc1cc(NCCCNC(=O)c2ccc(Cl)c(Cl)c2)nc2ccccc12` came in with an IFI of 12.5%.

For the compound `COc1ccccc1C1CCN(C2CCC(NC(=O)/C=C/c3cc(F)cc(C(F)(F)F)c3)CC2)CC1` (stereo not drawn), the IFI is 11.5%.

Take `C#CCOc1ccc2ccccc2c1CNCCCCCCNCc1c(OCC#C)ccc2ccccc12`: the IFI is 14.1%.

Compound `Cc1cccc2nc(-c3ccc(-c4cccc(NC(=O)Nc5ccc(F)c(F)c5F)c4)cc3)[nH]c12` gave an IFI of 2.91%.

In turn, `NC(=O)c1ccccc1Nc1nc(Nc2cc[nH]n2)ncc1Cl` returned an IFI of 0%.

Turning to `CCCCOc1c(CCNCCCCNCCc2cc(F)c3ccccc3c2OCCCC)cc(F)c2ccccc12`, the IFI turned out to be 19.6%.

Take `CC(C)CNCc1ccc(-c2cccc(CNc3ccc4ncccc4c3)c2)cc1`: the IFI worked out at 8.51%.

`COc1cccc2c(NN=Cc3cccc(F)c3)ccnc12` yielded an IFI of 2.99%.

In the case of `Cn1cc(-c2ccnc3[nH]c(-c4cccc(CNC5CCC(O)CC5)c4)cc23)cn1` (stereo not drawn), the IFI turned out to be 8.11%.

On to `CCOc1cc(N)c2nc3ccc([N+](=O)[O-])cc3cc2c1`, for which the IFI was 6.47%.

Take `COc1cccc(OC)c1OCCCON1C(=N)N=C(N)NC1(C)C`: the IFI came out at 2.9%.

`O=C(NC(Nc1ccc([N+](=O)[O-])cc1)C(Cl)(Cl)Cl)c1ccc(Cl)cc1` (stereo not drawn) yielded an IFI of 19.9%.

Take `COc1ccc2c(NN=Cc3ccc(Cl)cc3)ccnc2c1`: the IFI was 2.26%.

`CC1(CCN2CCC(c3c[nH]c4cnccc34)CC2)CCCc2c(Br)cccc2C1=O` (stereo not drawn) had an IFI of 8.51%.

For the compound `CCn1c(-c2nonc2N)nc2c(-c3cccc(NC(=O)Nc4ccc(Cl)cc4)c3)ncc(OCCCN)c21`, the IFI amounted to 19.3%.

In turn, `CC(C)C1=C[C@H]2C[C@]3(C4OCCO4)[C@@H]4CC[C@@H](C)[C@H]4C[C@@]2(COCc2cccc(C#N)c2)[C@]13C(=O)OC(c1ccccc1)c1ccccc1` showed an IFI of 2.33%.

In turn, `COc1ccc(CCN(C)CCOc2ccc(NC(=O)c3cccc4cc5ccccc5nc34)cc2)cc1OC` returned an IFI of 6.67%.

As for `Cc1[nH]c(C)c(-c2ccc(-c3ccc(OC(F)(F)F)cc3)nc2)c(=O)c1Cl`, the IFI amounted to 1.69%.

In turn, `CCOc1c(CCNCCCCNCCc2ccc3ccccc3c2OCC)ccc2ccccc12` registered an IFI of 18.4%.

With `CN1CCN(c2ccc(Nc3nccc(-c4c(-c5cccc(NC(=O)c6c(F)cccc6F)c5)nn5ccccc45)n3)cc2)CC1`, the IFI is 9.35%.

`Cc1cccc2nc(-c3cccc(-c4cccc(NC(=O)c5csnn5)c4)c3)[nH]c12` showed an IFI of 2.7%.

On to `O=C(Nc1ccc(Cl)cc1)c1cccc2nc(C(F)(F)F)[nH]c12`, for which the IFI was determined as 21.3%.

As for `Oc1ccc(CCNc2nc(NCCCOc3cccc(CN4CCCCC4)c3Cl)nc(N3CCNCC3)n2)cc1`, the IFI amounted to 4.69%.

As to `CC1(C)CCC(C)(C)c2c1ccc(C1CCN(CCCCNC(=O)c3ccc(-c4ccc(Cl)cc4)cc3)CC1)c2O`, the IFI is 13.7%.

As to `COc1cccc(OC)c1CN1CCC(N(C)CCCCCCCCCN2CCC(OC(=O)Nc3ccccc3-c3ccccc3)CC2)CC1`, the IFI worked out at 17.3%.

`Cc1ccc(Nc2nc(C)cc(NC3CCCC3)n2)cc1` gave an IFI of 21.3%.

Consider `CC(Cc1ccc(OCCN2CCN(c3cccc(Cl)c3)CC2)cc1)NCC(O)c1cccc(Cl)c1` (stereo not drawn), for which the IFI is 16.4%.

`COc1ccc(CNC2Cc3ccccc3C2)cc1-c1ccc(OC)c(S(=O)(=O)NCCN2CCCC2)c1` displayed an IFI of 7.69%.

Turning to `CC(Cc1ccc(COc2ccc(CC(CO)NCCc3cccc(Cl)c3)cc2)cc1)NCCc1cccc(Cl)c1` (stereo not drawn), the IFI amounted to 16.6%.

The compound `Cc1[nH]c(C)c(-c2ccc(-c3ccc(Cl)cc3)cc2)c(=O)c1Cl` registered an IFI of 0.76%.

The compound `COc1ccc(NC(=O)c2ccc(-c3ccc(-c4cccnc4)cc3)c(C)c2)cc1OCCN(C)C` registered an IFI of 6.9%.

`O=C(NC1CC1)c1cnc(N2CCC(Cc3ccccc3)CC2)c(Cl)c1` gave an IFI of 9.52%.

As to `Fc1ccc2[nH]c(-c3cccc(-c4ccc(CNCC5CCCO5)cc4)c3)nc2c1` (stereo not drawn), the IFI came to 5.88%.

In turn, `COc1ccc(CCNc2nc(NCc3ccccc3)c3cc(OC)c(OC)cc3n2)cc1OC` gave an IFI of 5.84%.

Consider `CC(CN(C)C)C(=O)Nc1ccc(-c2ccc(-c3nc4cc(C(F)(F)F)ccc4[nH]3)cc2)cc1` (stereo not drawn), for which the IFI was 3.6%.

Consider `O=S(=O)(Nc1cc2c(cc1OCCCN1CCCCC1)CCNCC2)c1ccc(-c2ccc(Cl)cc2)cc1`, for which the IFI was 11.9%.

Consider `C[C@H]1CN(Cc2cccc(-c3cc(CNC(=O)c4cccc(C(=O)c5ccc(Cl)c(Cl)c5)c4)ccc3F)c2)CCN1`, for which the IFI was 18.6%.

Compound `O=C(/C=C/C=C/c1ccc(Cl)c(Cl)c1)NCCCCCN1CCCC2CCCCC21` (stereo not drawn) displayed an IFI of 5.19%.

As for `NC1=NC2(CCCCC2)N(OCCCCCCC2CCCCC2)C(N)=N1`, the IFI stood at 27.6%.

In the case of `Cc1ccc(CN2CCCN(Cc3cccc(NC(=O)c4cc5ccccc5s4)c3)CC2)cc1`, the IFI amounted to 10.2%.

Turning to `Cc1[nH]c(C)c(-c2ccc(OCCSc3ccncc3)cc2)c(=O)c1Br`, the IFI came to 3.7%.

Turning to `CCOc1cc2ncnc(Nc3ccc(OCc4c(F)cccc4F)c(OC)c3)c2cc1OCC`, the IFI was 0%.
